In PubChem BioAssay AID449762 (Southern Research Specialized Biocontainment Screening …, 2010):
Screen size: about 330,000 compounds; about 1,900 (0.58%) were called active. Inconclusive results (about 4%) are left out. These entries were drawn from the full list. Entries with a potency or affinity are not part of this list. Values without a mark were called inactive. Cut-off read from the data, not from the text of the source: inconclusive = inhibition above about 70% without an active follow-up result; inactive = below that.

Experiment: M. tuberculosis growth inhibition, HTS (AID 449762);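 note: bacterial growth assessed after seven days of incubation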
Settings: M. tuberculosis H37Rv growth inhibition, 7H9 media; at 25 µM; hits give high values

Row | Structure (SMILES) | inhibition [%]
1 | O=c1[nH]nc(-c2ccc(F)cc2)cc1Cc1ccccn1 | 1.36
2 | CCC(C)(C)NC(=O)C(c1ccc(OC)cc1)N(C(=O)CCC(=O)Nc1cc(C)on1)c1ccccc1OC (stereo not drawn) | -10.6
3 | O=[N+]([O-])c1ccccc1/C=C/CN1CCCCC1 | -9.58
4 | O=C(Nc1ccn(Cc2c(F)c(F)c(F)c(F)c2F)n1)c1ccc(COc2ccccc2Cl)cc1 | -14
5 | O=C(Nc1ccn(Cc2c(F)c(F)cc(F)c2F)n1)c1ccc(COc2ccccc2Cl)cc1 | 0.39
6 | CCCOC(=O)C1NC(=O)N2C(C(=O)OCCC)C(C)(C)S[C@H]12 (stereo partly drawn) | -1.23
7 | c1ccc(-c2ccc(SCc3cccnc3)nn2)nc1 | -8.38
8 | c1ccc(CSc2ccc(-c3ccccn3)nn2)nc1 | 7.58
9 | CC(=O)c1ccc(NC(=O)C(C)Sc2nnc3ccccn23)cc1 (stereo not drawn) | -6.02
10 | C=CCn1c(O)c(N=Nc2ccccc2C)c2ccccc21 | 53.8
11 | C=CCn1c(O)c(N=Nc2ccccc2)c2ccccc21 | 19.4
12 | O=C(Nc1ccc(C(=O)N2CCCC2)cc1)Nc1ccc(Cl)cc1Cl | -2.35
13 | CC(C)c1nc(NCCO)c2nnn(Cc3ccccc3)c2n1 | -8.58
14 | COc1ccc(-n2nc(C(=O)NCC(=O)Nc3cc(C)ccc3OC)c3ccccc3c2=O)c(OC)c1 | 12.5
15 | c1ccc(Cn2c[n+](Cc3ccccc3)c3ccccc32)cc1 | 2.04
16 | Cc1ccc(OCC(O)CN2CCN(c3ccc(C)cc3)CC2)cc1 (stereo not drawn) | 10.5
17 | O=C(CCNC(=O)c1ccc([N+](=O)[O-])cc1)Nc1ccc(F)cc1F | 17.9
18 | CO/N=C/CC(=O)Nc1ccc(F)cc1F | -4.1
19 | O=C(COC(=O)c1ccc(F)cc1F)NCc1ccc2c(c1)OCO2 | 2.2
20 | C=CCOc1ccc(C2=NOC(C(=O)Nc3ccc4c(c3)OCCO4)C2)cc1OC (stereo not drawn) | 4.17
21 | O=C(Nc1ccc2c(c1)OCCO2)C1CC(c2ccc(F)cc2)=NO1 (stereo not drawn) | -3.61
22 | COc1ccccc1-c1nnc2sc(C3CCCCC3)nn12 | -3.09
23 | COc1cccc(-c2nnc3sc(C4CCCCC4)nn23)c1 | 66.4
24 | CC(CN1CCCC1)OC(=O)c1ccc(Cl)cc1Cl (stereo not drawn) | 4.38

Row | Structure (SMILES) | inhibition [%]
25 | CC(=O)c1ccc(N2CCN(C(=S)NCCCN(C)C)CC2)cc1 | 3.66
26 | CCCCNC(=S)N1CCN(c2ccc(C(C)=O)cc2)CC1 | 7.05
27 | COc1ccc(-c2sc(Nc3ccccc3)n[n+]2-c2ccc(F)cc2)c(C)c1C | 1.59
28 | CC(C)c1ccccc1NC(=O)CC1(CC(=O)O)CCCC1 | -1.9
29 | Cc1ccc(N2C(=O)[C@@H]3Cc4ccccc4CN3C2=O)cc1 | 1.44
30 | O=[N+]([O-])c1c(C(Cl)Cl)nn(-c2ccccc2)c1N1CCOCC1 | 5.81
31 | O=[N+]([O-])c1c(C(Cl)Cl)nn(-c2ccccc2)c1N1CCCC1 | -9.83
32 | Cc1cc(C)n(-c2ccc(C(=O)NCc3cccs3)cc2)n1 | -8.74
33 | COc1ccc(-c2cc(N)n(S(=O)(=O)c3ccc(C)cc3)n2)c(OC)c1 | -6.16
34 | Cc1ccc(-n2c(C)cc(/C=C3\SC(=O)NC3=O)c2C)cc1 | 7.2
35 | Cc1cc(/C=C2\SC(=O)N(C)C2=O)c(C)n1-c1ccc(S(N)(=O)=O)cc1 | -2.91
36 | Nc1ccc(-c2cc(-c3ccc(N)cc3)nc(-c3ccccc3)n2)cc1 | -2.43
37 | COc1ccccc1N1CCN(C(c2cccs2)C(C)NC(=O)C(=O)N2CCCCC2)CC1 (stereo not drawn) | 3.15
38 | Cc1cc(C(=O)Nc2c(C)nn(Cc3ccccc3Cl)c2C)no1 | -4.86
39 | Cc1ccc(S(=O)(=O)Oc2cccc(/C=N/Nc3ccc(C(=O)O)cc3)c2)cc1 | 20.9
40 | CC(C)(C)c1ccc(Cn2nnc3c(=O)[nH]c(C4CCCN(C(=O)c5cccs5)C4)nc32)cc1 (stereo not drawn) | 11.9
41 | O=C(Cc1cccs1)N1CCCC(c2nc3c(nnn3Cc3ccc(F)cc3)c(=O)[nH]2)C1 (stereo not drawn) | -5.77
42 | COc1c(/C=N/NC(N)=S)c(C)nn1-c1ccccc1 | 65.5
43 | CCC1CN(C(=O)N2CCC(C(=O)NCCc3ccccc3OC)CC2)c2ccccc2O1 (stereo not drawn) | 2.39
44 | CCCc1cc2c(cc1NC(=O)c1ccco1)OCO2 | 0.1
45 | CCCc1cc2c(cc1NC(=O)c1ccccc1F)OCO2 | 42
46 | CCCCNC(=S)N(C)/N=C/c1ccc(OCC(=O)Nc2ccc(OC)cc2)c(OC)c1 | 5.57
47 | O=C(NNC(=O)c1cccc(-n2cnnn2)c1)c1ccccc1 | 4.62
48 | COc1ccc(CCN2CCCC(CN(C)Cc3cc(OC)c(OC)c(OC)c3)C2)cc1 (stereo not drawn) | 2.86

Row | Structure (SMILES) | inhibition [%]
49 | CCCCCCCCNC(=O)/C(C#N)=C/c1ccccc1[N+](=O)[O-] | 9.84
50 | C(=Nc1ccc(Nc2ccccc2)cc1)c1ccc2ccccc2c1 | 1.29
51 | O=[N+]([O-])c1ccc(N=Cc2ccc(Br)c([N+](=O)[O-])c2)cc1 | -2.74
52 | Cc1ccc(NC(=O)CCSc2ccccn2)cc1 | -4.42
53 | Cc1cccc(N2CCN(C(=O)C3CCN(S(=O)(=O)c4cccc5cccnc45)CC3)CC2C)c1 (stereo not drawn) | -1.75
54 | Cc1cc(C)c(NC(=O)COC(=O)Cn2nc(-c3ccccc3)oc2=O)c(C)c1 | 3.1
55 | C[C@@H]1C[C@H]2OC(=O)C3(CO3)[C@H]2[C@H](O)[C@]2(C)C(=O)C3OC3[C@@H]12 (stereo partly drawn) | -4.69
56 | C=C1C(=O)O[C@@H]2C[C@@H](C)[C@H]3C=CC(=O)[C@]3(O)C[C@@H]12 | 7.75
57 | Cc1cccc(NC(=O)NNC(=O)COc2ccc3ccccc3c2)c1 | -0.35
58 | COc1ccc(OC)c(C(c2nnnn2C2CCCC2)N2CCN(c3ccc(F)cc3)CC2)c1 (stereo not drawn) | 4.35
59 | O=C1C(=O)N(c2ccccn2)C(c2ccc(F)cc2)/C1=C(/O)c1ccc(Br)cc1 (stereo not drawn) | -4.6
60 | CC1CCCC(NC(=O)CSC2CCCCC2)C1C (stereo not drawn) | 3.14
61 | CC1CCCC(NC(=O)NC(=O)COC(=O)c2ccc(O)cc2O)C1C (stereo not drawn) | 0.995
62 | Cc1cccc(OCC(=O)NNC(=O)Cn2c(=O)cnc3ccccc32)c1 | -8.21
63 | O=C(CSc1nc(=O)n2ccccc2n1)Nc1cccc2ccccc12 | 5.25
64 | N#Cc1ccccc1OCC(=O)N1N=C(c2cccs2)CC1c1ccco1 (stereo not drawn) | 1.37
65 | c1ccc(-c2cn3c(n2)CCC3)cc1 | -1.06
66 | c1ccc(-c2cc3ncccc3cn2)cc1 | -4.81
67 | O=C(Nc1cccc2c1CCCC2)c1ccccc1F | 10.2
68 | CC(=O)c1ccc(-n2c(CCC(=O)O)ccc2-c2cccs2)cc1 | -2.12
69 | NC(=O)c1ccc(-n2c(CCC(=O)O)ccc2-c2cccs2)cc1 | -1.94
70 | CCc1ccc(NC(=O)CC2C(=O)N(c3ccc(OC)cc3)C(=O)N2CCOC)cc1 (stereo not drawn) | -1.31
71 | CCC(C)NC(=O)c1c(N)n(/N=C/c2cccnc2)c2nc3ccccc3nc12 (stereo not drawn) | 27.8
72 | CC(C)CNC(=O)c1c(N)n(/N=C/c2ccccn2)c2nc3ccccc3nc12 | 4.33

Row | Structure (SMILES) | inhibition [%]
73 | COc1ccc(/C=C/C(=O)Nc2ccccc2Cl)cc1S(=O)(=O)N1CCOCC1 | -10.4
74 | COc1ccc(Cn2nnnc2CN2CCc3ccccc32)cc1 | 1.54
75 | CC(OC(=O)c1snc(C(=O)NC2CCCCC2)c1N)C(=O)NC1CCCCC1 (stereo not drawn) | -2.81
76 | O=C(COC(=O)c1nsc(Cl)c1Cl)NC1CCCCC1 | 0.77
77 | Nc1c(-c2ccccc2)nc(Cl)nc1-c1ccccc1 | 15.6
78 | c1ccc(-c2nc3cccnc3nc2-c2ccccc2)cc1 | -12.8
79 | COc1ccc(S(=O)(=O)NCC(=O)N(CC(=O)NCC2CCCO2)Cc2ccccc2)cc1 (stereo not drawn) | -4.12
80 | COc1ccc(CCNC(=O)C(=O)NCc2ccc(C(C)C)cc2)cc1OC | -15.8
81 | COc1ccc(C2(c3ccc(OC)cc3)NC(=O)N(CC(=O)Nc3ccc(C(N)=O)cc3)C2=O)cc1 | -7.66
82 | COc1ccc(NC(=O)CN2C(=O)NC(c3ccccc3)(c3ccccc3)C2=O)cc1 | -1.71
83 | CC(C)CCc1noc(CN(CC2CCC2)CC2CCCO2)n1 (stereo not drawn) | -1.94
84 | O=C(COC(=O)Cc1ccc(S(=O)(=O)N2CCOCC2)s1)Nc1ccc([N+](=O)[O-])cc1 | -2.45
85 | Cc1ccc(CNC(=O)c2ccc(N3CCC4(CC3)CC(c3ccccc3)=NO4)c(NC(=O)c3ccc(Cl)c([N+](=O)[O-])c3)c2)cc1 | -10.7
86 | Cc1cccc(NC(=O)CCN2C(=O)c3cccc([N+](=O)[O-])c3C2=O)c1 | -5.47
87 | Cc1ccc(NC(=O)CCN2C(=O)c3cccc([N+](=O)[O-])c3C2=O)c(Br)c1 | 7.28
88 | O=C(CN1C(=O)COc2ccccc21)c1cccc(Cl)c1 | 1.54
89 | CCCCN=C1CC(C)(C)CC(=O)/C1=C(/O)CCC | -2.63
90 | CCCN=C1CC(C)(C)CC(=O)/C1=C(/O)CCC | -3.03
91 | CC(=O)Nc1ccc(C(=O)NNC(=O)C2CC2)cc1 | -9.13
92 | Cc1ccccc1[N+](=O)[O-] | -10.8
93 | O=[N+]([O-])c1cccc2c([N+](=O)[O-])cccc12 | 9.13
